Data published in PubChem BioAssay (NCI).
About 83,000 compounds went through this panel and 20% of them were active in at least one assay; those are over-represented in the sample as a whole.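 Compound tested at a single concentration for 48 hours in 96-well plates; a percent growth value below 10 was scored as active.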 Calls of active or inactive are those of the source.

Experiments:
Assay in all cases: NCI-60 one-dose screen, 48 h (100 = growth as untreated, 0 = no growth, -100 = all killed)
Details in all cases: 10 µM unless noted
NCI-H23 lung = test system: NCI-H23 lung
NCI-H226 lung = test system: NCI-H226 lung
NCI-H322M lung = test system: NCI-H322M lung
HOP-62 NSCLC = test system: HOP-62 NSCLC
NCI-H460 lung = test system: NCI-H460 lung
HOP-92 NSCLC = test system: HOP-92 NSCLC
NCI-H522 lung = test system: NCI-H522 lung
A549/ATCC NSCLC = test system: A549/ATCC NSCLC
786-0 renal = test system: 786-0 renal
COLO 205 colon = test system: COLO 205 colon

Measured: growth

O=C(Nc1ccncc1)C(=O)c1cn(S(=O)(=O)c2ccccc2F)c2ccccc12
inactive: NCI-H23 lung 25.9% | NCI-H226 lung 56.8% | NCI-H322M lung 97.2% | HOP-62 NSCLC 38.4% | NCI-H460 lung 75.8% | HOP-92 NSCLC 24.6% | A549/ATCC NSCLC 71.8% | 786-0 renal 36.9% | COLO 205 colon 103%
active: NCI-H522 lung -24.6%

Fc1ccccc1-c1nc(-c2nc3cc(Cl)c(Cl)cc3[nH]2)c2ccccn12
inactive: NCI-H23 lung 69.2% | NCI-H226 lung 78.5% | NCI-H322M lung 67.8% | HOP-62 NSCLC 68.8% | NCI-H460 lung 57.3% | HOP-92 NSCLC 49.6% | NCI-H522 lung 72.5% | A549/ATCC NSCLC 72.2% | 786-0 renal 86.4% | COLO 205 colon 89.6%

COc1ccc(Nc2[nH]n3c(=O)cc(C)nc3c2C(N)=O)c(OC)c1
inactive: NCI-H23 lung 100% | NCI-H226 lung 97.4% | NCI-H322M lung 96% | HOP-62 NSCLC 85.9% | NCI-H460 lung 105% | HOP-92 NSCLC 73.1% | NCI-H522 lung 84.9% | A549/ATCC NSCLC 89.5% | 786-0 renal 99.1% | COLO 205 colon 102%

CN(C)c1nc2c(N)ncnc2n1C1OC(CO)C(O)C1O (stereo not given)
inactive: NCI-H23 lung 110% | NCI-H226 lung 104% | NCI-H322M lung 122% | HOP-62 NSCLC 103% | NCI-H460 lung 121% | HOP-92 NSCLC 98.1% | NCI-H522 lung 108% | A549/ATCC NSCLC 106% | 786-0 renal 99.2% | COLO 205 colon 108%

Cn1cnc2c(N3CCN(C(=O)OCc4ccc5c(Cl)cc(Cl)c(O)c5n4)CC3)nc(Cl)nc21
inactive: NCI-H23 lung 86.4% | NCI-H226 lung 72.9% | NCI-H322M lung 70.2% | HOP-62 NSCLC 53.7% | NCI-H460 lung 27.6% | HOP-92 NSCLC 70.7% | NCI-H522 lung 80.3% | A549/ATCC NSCLC 51.2% | 786-0 renal 92.1% | COLO 205 colon 109%

COc1ccncc1S(=O)(=O)NC(=O)Nc1ccc(Cl)c(Cl)c1
inactive: NCI-H23 lung 89% | NCI-H226 lung 92.5% | NCI-H322M lung 95% | HOP-62 NSCLC 83.9% | NCI-H460 lung 104% | HOP-92 NSCLC 80.7% | NCI-H522 lung 82.5% | A549/ATCC NSCLC 44.5% | 786-0 renal 94.2% | COLO 205 colon 105%

Cn1c2ccc(Br)cc2c2c3c(c4c5ccccc5[nH]c4c21)C(=O)N(O)C3=O
inactive: NCI-H226 lung 24.1%
active: NCI-H23 lung -42.6% | NCI-H322M lung -68% | HOP-62 NSCLC -67.8% | NCI-H460 lung -14.8% | HOP-92 NSCLC -77.3% | NCI-H522 lung -67% | A549/ATCC NSCLC -13.8% | 786-0 renal -93.8% | COLO 205 colon -84.4%

COc1ccc(OC)c(C2OC(c3ccc4ccccc4c3O)=NN2C(C)=O)c1 (stereo not given)
inactive: NCI-H23 lung 80% | NCI-H226 lung 87.1% | NCI-H322M lung 77.5% | HOP-62 NSCLC 65.4% | NCI-H460 lung 43% | HOP-92 NSCLC 54.4% | NCI-H522 lung 35.6% | A549/ATCC NSCLC 56.5% | 786-0 renal 81.9% | COLO 205 colon 77.1%

CCCCCCCCCCCCCCCCNC(=O)OC(C)C
inactive: NCI-H23 lung 54.1% | NCI-H226 lung 69.1% | HOP-62 NSCLC 40.5% | HOP-92 NSCLC 53% | A549/ATCC NSCLC 10.3% | 786-0 renal 83.9%
active: NCI-H322M lung -20.9% | NCI-H460 lung 2.2% | NCI-H522 lung -54.3% | COLO 205 colon -29.6%

CCN(CC)c1ccc2[nH]c3c(C(N)=O)cc(=O)c(=O)c=3oc2c1
inactive: HOP-92 NSCLC 26% | 786-0 renal 15%
active: NCI-H23 lung -28.2% | NCI-H226 lung 7.46% | NCI-H322M lung -9.42% | HOP-62 NSCLC -11.8% | NCI-H460 lung -31.8% | NCI-H522 lung -39.7% | A549/ATCC NSCLC -5.31% | COLO 205 colon 1.25%

Clc1cc2c(nn1)Nc1ccccc1S2
inactive: NCI-H23 lung 94.7% | NCI-H226 lung 104% | NCI-H322M lung 97.8% | HOP-62 NSCLC 97.5% | NCI-H460 lung 99.2% | HOP-92 NSCLC 83.6% | NCI-H522 lung 56.5% | A549/ATCC NSCLC 91.7% | 786-0 renal 99.3% | COLO 205 colon 116%

CCNc1nc(S(=O)(=O)CC)nc2ccccc12
inactive: NCI-H23 lung 103% | NCI-H226 lung 102% | NCI-H322M lung 104% | HOP-62 NSCLC 96.1% | NCI-H460 lung 101% | HOP-92 NSCLC 104% | NCI-H522 lung 81.8% | A549/ATCC NSCLC 105% | 786-0 renal 101% | COLO 205 colon 114%

O=C(O)Cc1cccc(=O)c(O)c1C(=O)O
inactive: NCI-H23 lung 108% | NCI-H226 lung 111% | NCI-H322M lung 129% | HOP-62 NSCLC 103% | NCI-H460 lung 124% | HOP-92 NSCLC 103% | NCI-H522 lung 106% | A549/ATCC NSCLC 104% | 786-0 renal 100% | COLO 205 colon 108%

Cc1csc(NC(c2ccc(Br)cc2)c2c(C)nc3ccccn23)n1 (stereo not given)
inactive: NCI-H23 lung 84% | NCI-H226 lung 81.6% | NCI-H322M lung 84.9% | HOP-62 NSCLC 92.8% | NCI-H460 lung 98.4% | HOP-92 NSCLC 42.9% | NCI-H522 lung 89.3% | A549/ATCC NSCLC 87.6% | 786-0 renal 90.4% | COLO 205 colon 90.2%
